The nature of experiment [1]: qHTS drug screen for cell cycle checkpoint inhibitors in PARPi-resistant BRCA-mutant ovarian cancer cell lines. (AID 1963452). To be noted: PEO1/OlaR viability, CellTiter-Glo luminescence, 96 h; for Z-AUC: stronger effect = lower value. The essentials:
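PEO1, PEO4 and PEO1/OlaR ovarian cancer cells, 600 per well, exposed 96 h at 37C to a dilution series. Viability read by CellTiter-Glo luminescence, normalized to DMSO and empty wells; activity summarized as Z-AUC.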

The test system of a further experiment is 7G8. Briefly: qHTS profiling for inhibitors of Plasmodium falciparum proliferation (AID 504749; active means well fitted inhibition curve with a large enough effect; further: nearly all actives have a fitted effect of over 60% in size). The conditions noted are these: P. falciparum in erythrocytes, SYBR Green DNA, 72 h; series mostly up to 28.7 µM. The method in brief:
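Infected RBCs, 0.3% parasitemia/2.5% Hct final; cpd 72 h, 37 C, 5% CO2; lysis buffer with saponin/triton/SYBR Green I, o/n RT dark; FI 485/535; norm. to artemisinin (0.29 uM) and DMSO.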
On the technique in general: In qHTS, concentration-response curves come from the screen itself.

Setting [2] is: measured here: PEO1 parental Z-AUC.

Inconclusive results are not listed. Activity calls are given as the source filed them. Unless noted, the call rests on the fitted dose curve.
Potency means the concentration at half of the fitted maximal effect.

With `FC(F)(F)c1ccc(/C=C/c2nc(COc3ccc(CCCCn4ccnn4)cc3)co2)cc1`, in experiment [1], the Potency is 195 nM (active). Moreover, the Z-AUC in experiment [1] (setting [2]) is -3.45; in experiment [1] (measured here: PEO4 Z-AUC), -2.45.
For `C=CC(=O)Nc1cccc(Nc2nc(Nc3ccc(OCCOC)cc3)ncc2F)c1`, the values for the Z-AUC in experiment [1], in experiment [1] (setting [2]) and in experiment [1] (measured here: PEO4 Z-AUC) were -0.82 (inactive), -1.21 and -1.08, respectively.
Take `CCCc1cc(C)[nH]c(=O)c1CNC(=O)c1cc(-c2ccc(N3CCN(C(C)C)CC3)nc2)cc2c1cnn2C(C)C`: the Z-AUC is 0.233 (inactive) in experiment [1], 0.123 in experiment [1] (setting [2]) and 0.0189 in experiment [1] (measured here: PEO4 Z-AUC).
For the compound `Nc1nc(OCc2cc(Br)cs2)c2[nH]cnc2n1`, the values for the Z-AUC in experiment [1], in experiment [1] (setting [2]) and in experiment [1] (measured here: PEO4 Z-AUC) were -0.86 (inactive), 0.672 and 0.221, respectively.
As to `COc1cc2c(cc1OC(C)C)[C@H](c1ccc(Cl)cc1)N(c1ccc(N(C)CC3CCC(N4CCN(C)C(=O)C4)CC3)cc1)C(=O)C2` (stereo partly drawn), the results for the Z-AUC in experiment [1], in experiment [1] (setting [2]) and in experiment [1] (measured here: PEO4 Z-AUC) were 0.694 (inactive), 0.366 and 0.545, respectively.
In the same order, the values of `N#Cc1ccnc(Nc2cc(C3CCN(C4COC4)CC3)cc(N3CCC(F)(F)C3)n2)c1` are -0.647 (inactive), -0.398 and 0.109.
In the same order, the values of `COc1cc2c(cc1OCCCN1CCCC1)N=C(N)C21CCC1` are -0.834 (inactive), -0.0136 and -0.411.
As to `CCOc1cc(C(C)(C)C)ccc1C1=N[C@@](C)(c2ccc(Cl)cc2)[C@@](C)(c2ccc(Cl)cc2)N1C(=O)N1CCN(CC(=O)N2CCOCC2)CC1`, the Z-AUC was -0.291 (inactive) in experiment [1], 0.35 in experiment [1] (setting [2]) and 0.188 in experiment [1] (measured here: PEO4 Z-AUC).
The corresponding values for `c1cc(-c2cnn3cc(-c4ccc(N5CCNCC5)cc4)cnc23)c2cccnc2c1` are -1.26 (inactive), -1.26 and -1.83.
Regarding `COC1C(OC(=O)/C=C/C=C/C=C/C=C/C(=O)O)CCC2(CO2)C1C1(C)OC1CC=C(C)C` (stereo not drawn), the Potency with 7G8 is 5.6 nM (active).

The record behind these values is PubChem BioAssay (NCATS).
